Source: PubChem BioAssay (NCATS)
Inconclusive results are not listed. Calls of active or inactive are those of the source. Calls follow the shape of the dose curve; as a rule, active = well fitted cell-killing curve with a large enough effect; inconclusive = small, poorly fitted or top-dose-only effect, or effect the other way; inactive = flat fitted curve, though single readings scatter.

Each compound was assayed on SKOV3 (assay: Primary qHTS to identify gynecologic anti-cancer compounds using libraries of approved drugs and bioactive compounds (AID 1345084; also: nearly all actives have a fitted effect of over 55% in size)). Settings: Gynecologic cancer cell panel viability, ATPlite luminescence, 48 h; series mostly up to 57.5 µM.
Outline: (§1)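 48 h compound exposure at 37 C, 5% CO2; five-point qHTS. ATPlite luminescence readout of cell ATP.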
Potency is read from the fitted curve at half-maximal effect.

SMILES | Potency
O=C(O)c1cc2cccc([N+](=O)[O-])c2[nH]1 | inactive
CC(C)c1cc(CNc2nc(Nc3cc(C4CC4)[nH]n3)cc(N3CCN(C)CC3)n2)on1 | 1 µM (active)
CC(C)c1cc(C(=O)N2CC[C@H](NC(=O)C3CC3)C2)n[nH]1 | inactive
CC1=C(C(=O)O[C@@H]2O[C@H](COC3OCC(O)C(O)C3O)[C@@H](O)[C@H](O)[C@H]2O)C(C)(C)CCC1 (some centres not stated) | inactive
Cc1onc(C(=O)N2CCN(C(c3ccc(Cl)cc3)c3ccc(Cl)cc3)CC2)c1[N+](=O)[O-] | 7.94 µM (active)
Nc1ccc(/C=C/C(=O)NCc2cc3cc(-c4ccc(C(=O)N5CCC(F)(F)CC5)cc4)cc(-c4ccc(F)cc4)c3o2)cn1 | 1.78 µM (active)
COc1ncc(Nc2ncc([C@@H](C)N3CCN(S(C)(=O)=O)CC3)cc2-c2nc(C)nc(N)n2)cc1F | 0.398 µM (active)
CCCCNc1ncc2c(-c3ccc(CN4CCN(C)CC4)cc3)cn(C3CCC(O)CC3)c2n1 (configuration not stated) | 3.55 µM (active)
CCOc1cc(N2CCC(O)CC2)ccc1Nc1ncc2c(n1)N(C1CCCC1)CCC(=O)N2C | 8.91 µM (active)
CC1(CCOC2OC(CO)C(O)C(O)C2O)CCC23OC2(C1)C(O)CC1C(C)(C(=O)O)CCCC13C (configuration not stated) | inactive
C[C@@H]1COCCN1c1cc(C2(S(C)(=O)=O)CC2)nc(-c2cccc3[nH]ccc23)n1 | 3.16 µM (active)
O=C1N=C(N2CCOCC2)CN1c1ccc(Cl)cc1 | inactive
CC1=C(C(=O)OCc2ccccc2)C(c2ccc(-c3ccccc3)cc2)NC(=O)N1CCCCCC(=O)O (configuration not stated) | inactive
COc1cc2nc(N3CCCC3)nc(NCCCCCN3CCCC3)c2cc1OC | 12.6 µM (active)
O=C(c1cn(Cc2cncn2Cc2ccc(Br)cc2)cc1-c1cccc2ccccc12)N1CCOCC1 | 17.8 µM (active)
CC(C)CCC[C@@H](C)[C@H]1CC[C@H]2[C@@H]3CC(=O)[C@H]4C[C@@H](O)CC[C@]4(C)[C@H]3CC[C@]12C | inactive
CCC1C(=O)OC23C=C[C@@H]4C(C(=O)O)=CO[C@H](O[C@@H]12)[C@@H]43 (some centres not stated) | inactive

What follows are compounds tested on Tov-21-G in the same assay as above. Settings: Gynecologic cancer cell panel viability, ATPlite luminescence, 48 h; series mostly up to 57.5 µM.
Outline: as §1

SMILES | Potency
O=C(O)c1cc2cccc([N+](=O)[O-])c2[nH]1 | inactive
COc1ccc(C(=O)Nc2ncc(-c3ccc(C(=O)O)cc3)s2)cc1 | 14.1 µM (active)
CC(C)c1cc(C(=O)N2CC[C@H](NC(=O)C3CC3)C2)n[nH]1 | inactive
CN1c2ccccc2C(=O)N2CCC3c4ccccc4NC3C21 (configuration not stated) | 6.31 µM (active)
CC1=C(C(=O)O[C@@H]2O[C@H](COC3OCC(O)C(O)C3O)[C@@H](O)[C@H](O)[C@H]2O)C(C)(C)CCC1 (some centres not stated) | inactive
Cc1onc(C(=O)N2CCN(C(c3ccc(Cl)cc3)c3ccc(Cl)cc3)CC2)c1[N+](=O)[O-] | 1.12 µM (active)
Nc1ccc(/C=C/C(=O)NCc2cc3cc(-c4ccc(C(=O)N5CCC(F)(F)CC5)cc4)cc(-c4ccc(F)cc4)c3o2)cn1 | 3.16 µM (active)
CCCCNc1ncc2c(-c3ccc(CN4CCN(C)CC4)cc3)cn(C3CCC(O)CC3)c2n1 (configuration not stated) | 7.94 µM (active)
O=S(=O)(c1ccccc1)c1cnc2c(N3CCNCC3)cccc2c1 | inactive
Cc1ccccc1C#Cc1ccc(CCC(=O)O)cc1 | 17.8 µM (active)
CC[C@]1(O)CC2CN(CCc3c([nH]c4ccccc34)[C@@](C(=O)OC)(c3cc4c(cc3OC)N(C=O)[C@H]3[C@@](O)(C(=O)OC)[C@H](OC(C)=O)[C@]5(CC)C=CCN6CC[C@]43[C@@H]65)C2)C1 (some centres not stated) | 0.126 µM (active)
CC1(CCOC2OC(CO)C(O)C(O)C2O)CCC23OC2(C1)C(O)CC1C(C)(C(=O)O)CCCC13C (configuration not stated) | inactive
CC(=O)NCC(=O)N1C2CCC1c1cc(Nc3ncc(C(F)(F)F)c(NC4CCC4)n3)ccc12 (configuration not stated) | 8.91 µM (active)
C[C@@H]1COCCN1c1cc(C2(S(C)(=O)=O)CC2)nc(-c2cccc3[nH]ccc23)n1 | 1.78 µM (active)
CN1CCN(c2ccc(C(=O)Nc3n[nH]c4ccc(Cc5cc(F)cc(F)c5)cc34)c(NC3CCOCC3)c2)CC1 | inactive
O=C1N=C(N2CCOCC2)CN1c1ccc(Cl)cc1 | inactive
CC1=C(C(=O)OCc2ccccc2)C(c2ccc(-c3ccccc3)cc2)NC(=O)N1CCCCCC(=O)O (configuration not stated) | inactive
CC(C)CCC[C@@H](C)[C@H]1CC[C@H]2[C@@H]3CC(=O)[C@H]4C[C@@H](O)CC[C@]4(C)[C@H]3CC[C@]12C | inactive
CN1CCC(Nc2nc(Nc3ccc(Oc4ccccc4)cc3)c3c(=O)[nH]cc(Br)c3n2)CC1 | inactive
Cc1ccc(C(=O)Nc2noc3ccccc23)cc1 | 28.2 µM (active)
